Measurements taken from PubChem BioAssay (NCI).
This is part of a sample that, as a whole, favours compounds with a hit. Of some 83,000 tested, about 20% had one in any assay.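 Growth was measured after 48 h exposure to one concentration of compound in 96-well plates. Values under 10 count as active.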 Calls of active or inactive are those of the source.

Experiments:
Assay in all cases: NCI-60 one-dose screen, 48 h (100 = growth as untreated, 0 = no growth, -100 = all killed)
Details in all cases: 10 µM unless noted
DU-145 prostate = tested on: DU-145 prostate
K-562 leukemia = tested on: K-562 leukemia
MALME-3M melanoma = tested on: MALME-3M melanoma
MDA-MB-231 breast = tested on: MDA-MB-231 breast
RXF 393 renal = tested on: RXF 393 renal
SF-268 CNS = tested on: SF-268 CNS
SF-295 CNS = tested on: SF-295 CNS
SF-539 CNS = tested on: SF-539 CNS
UACC-257 melanoma = tested on: UACC-257 melanoma
M14 melanoma = tested on: M14 melanoma

Measured: growth

Cc1csc(NC(c2ccc(Br)cc2)c2c(C)nc3ccccn23)n1 (stereo not given)
inactive: DU-145 prostate 107% | K-562 leukemia 79.9% | MALME-3M melanoma 88.4% | MDA-MB-231 breast 84% | RXF 393 renal 112% | SF-268 CNS 92.2% | SF-295 CNS 74.7% | SF-539 CNS 101% | UACC-257 melanoma 76.1% | M14 melanoma 90.6%

Cc1ccc(S(=O)(=O)NCCNc2cc(-c3cn(C(C)(C)C)nc3-c3cccc(O)c3)ccn2)cc1
inactive: DU-145 prostate 88.9% | K-562 leukemia 18.6% | MALME-3M melanoma 61.8% | MDA-MB-231 breast 76.6% | RXF 393 renal 68.2% | SF-268 CNS 62% | SF-295 CNS 71.6% | SF-539 CNS 64.5% | UACC-257 melanoma 79.2% | M14 melanoma 86.9%

C=C[C@@H]1C[C@H](O)Cc2cc(F)ccc2N1
inactive: DU-145 prostate 102% | K-562 leukemia 102% | MALME-3M melanoma 91.7% | MDA-MB-231 breast 96.1% | RXF 393 renal 106% | SF-268 CNS 94% | SF-295 CNS 101% | SF-539 CNS 108% | UACC-257 melanoma 96.1% | M14 melanoma 97%

COc1ccc(CCNC2=CC(=O)CCC2)cc1OC
inactive: DU-145 prostate 124% | K-562 leukemia 95.3% | MALME-3M melanoma 92.2% | MDA-MB-231 breast 104% | RXF 393 renal 119% | SF-268 CNS 104% | SF-295 CNS 104% | SF-539 CNS 106% | UACC-257 melanoma 117% | M14 melanoma 104%

COc1ccc(C(=O)N2NC(=O)/C(=C/c3cn(-c4ccccc4)nc3-c3ccccc3)N=C2c2ccccc2)cc1
inactive: DU-145 prostate 108% | K-562 leukemia 105% | MALME-3M melanoma 105% | MDA-MB-231 breast 93.8% | RXF 393 renal 104% | SF-268 CNS 98.2% | SF-295 CNS 86.9% | SF-539 CNS 115% | UACC-257 melanoma 95% | M14 melanoma 110%

COc1cc(-c2nc(-c3nc4ccc(Cl)cc4[nH]3)cc3c2[nH]c2ccccc23)cc(OC)c1OC
active: MDA-MB-231 breast 4.62%
inactive: DU-145 prostate 86.8% | K-562 leukemia 54.1% | MALME-3M melanoma 92.7% | RXF 393 renal 63.5% | SF-268 CNS 68% | SF-295 CNS 61.3% | SF-539 CNS 67.3% | UACC-257 melanoma 100% | M14 melanoma 71.7%

N/C(=N\C(N)=N\c1nc2ccccc2s1)c1cccc(Br)c1
inactive: DU-145 prostate 99.1% | K-562 leukemia 73.6% | MALME-3M melanoma 101% | MDA-MB-231 breast 73.4% | RXF 393 renal 95.5% | SF-268 CNS 101% | SF-295 CNS 76% | SF-539 CNS 98.6% | UACC-257 melanoma 103% | M14 melanoma 82%

CCO/C=N/C1=C(C#N)C(c2ccc(Cl)cc2)c2c(c3ccc(C)cc3[nH]c2=O)O1 (stereo not given)
inactive: DU-145 prostate 103% | K-562 leukemia 88.1% | MALME-3M melanoma 81.8% | MDA-MB-231 breast 59.6% | RXF 393 renal 73.9% | SF-268 CNS 90.7% | SF-295 CNS 89.6% | SF-539 CNS 75.9% | UACC-257 melanoma 97.2% | M14 melanoma 87.1%

COc1ccc(CN2CCc3c(Sc4ccccc4)nc(N)nc3C2=O)c(OC)c1
inactive: DU-145 prostate 77.4% | K-562 leukemia 48.3% | MALME-3M melanoma 38.9% | MDA-MB-231 breast 69% | RXF 393 renal 44.4% | SF-268 CNS 67.3% | SF-295 CNS 69.6% | SF-539 CNS 66.5% | UACC-257 melanoma 50.5% | M14 melanoma 61.7%

S=c1[nH]nc(-c2cc3ccc2CCc2ccc(cc2)CC3)n1C1CC1
inactive: DU-145 prostate 108% | K-562 leukemia 97.9% | MALME-3M melanoma 97% | MDA-MB-231 breast 99.5% | RXF 393 renal 105% | SF-268 CNS 103% | SF-295 CNS 93.8% | SF-539 CNS 98% | UACC-257 melanoma 105% | M14 melanoma 97.8%

ClC(Cl)c1nc(-c2ccccc2)nc2cc(-c3ccccc3)nn12
inactive: DU-145 prostate 32.4% | K-562 leukemia 36.9% | MALME-3M melanoma 93% | MDA-MB-231 breast 60% | RXF 393 renal 19.8% | SF-268 CNS 57.2% | SF-295 CNS 97.7% | SF-539 CNS 79% | UACC-257 melanoma 102% | M14 melanoma 98.7%

CO[C@H]1NC(=O)N(S(=O)(=O)c2ccc(Cl)cc2)[C@@H]1OC
inactive: DU-145 prostate 115% | K-562 leukemia 93.2% | MALME-3M melanoma 101% | MDA-MB-231 breast 108% | RXF 393 renal 119% | SF-268 CNS 102% | SF-295 CNS 92.1% | SF-539 CNS 98.7% | UACC-257 melanoma 106% | M14 melanoma 115%

Cc1ccc(-c2csc(NC(=O)CCCCl)n2)cc1
inactive: DU-145 prostate 99.9% | K-562 leukemia 74.6% | MALME-3M melanoma 94% | MDA-MB-231 breast 95.8% | RXF 393 renal 105% | SF-268 CNS 85.8% | SF-295 CNS 83.5% | SF-539 CNS 96.3% | UACC-257 melanoma 103% | M14 melanoma 103%
